According to article PMC7862700, “An all-to-all approach to the identification of sequence-specific readers for epigenetic DNA modifications on cytosine”:

How the values were obtained:
Experiment in all cases: DAPPL (digital affinity profiling via proximity ligation, sequencing); 10 mM Tris-HCl pH 7.5, 50 mM NaCl, 1 mM DTT, 4% glycerol, room temperature, 30 min; GST-TFs on glutathione beads, 16-mer random dsDNA library, 0.1% formaldehyde crosslink after washing; high values mean tight binding
[1] = biological target: T1, FLI1 (Homo sapiens, UniProt Q01543 1-452); conditions: protein: recombinant; tags: N-terminal GST; dsDNA, one strand shown
T1 sequence: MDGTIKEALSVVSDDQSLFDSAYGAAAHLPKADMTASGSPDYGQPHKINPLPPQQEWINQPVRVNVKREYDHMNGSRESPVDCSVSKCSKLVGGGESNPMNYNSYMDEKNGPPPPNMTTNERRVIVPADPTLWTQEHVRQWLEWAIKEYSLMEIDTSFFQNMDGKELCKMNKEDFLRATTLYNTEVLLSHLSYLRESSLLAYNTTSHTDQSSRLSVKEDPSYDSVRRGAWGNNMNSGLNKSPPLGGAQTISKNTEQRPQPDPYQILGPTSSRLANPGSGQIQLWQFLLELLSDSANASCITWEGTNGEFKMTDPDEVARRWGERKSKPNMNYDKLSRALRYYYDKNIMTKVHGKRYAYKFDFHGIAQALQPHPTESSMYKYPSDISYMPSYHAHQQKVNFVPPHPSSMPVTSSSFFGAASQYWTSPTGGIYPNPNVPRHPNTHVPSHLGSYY
Summary of the method: (§1)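 The binding signal reported is, for every hexamer, its read frequency for a factor over its read frequency for the tag-only sample. Reads came from pools of yeast-expressed, GST-fused human transcription factors on glutathione beads, barcoded with DNA and mixed with that sample, which were incubated with 200 nmole of a random double-stranded 16-mer DNA library in Tris/NaCl/DTT/glycerol buffer at room temperature for 30 min. After washing, the pools were crosslinked with 0.1% formaldehyde, proximity-ligated with BsaI/T4 ligase for 1 h at 37 °C, PCR-amplified and sequenced on an Illumina NextSeq500.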

[2] = biological target: T2, ELK1 (Homo sapiens, UniProt P19419 1-428); conditions: protein: recombinant; tags: N-terminal GST; dsDNA, one strand shown
T2 sequence: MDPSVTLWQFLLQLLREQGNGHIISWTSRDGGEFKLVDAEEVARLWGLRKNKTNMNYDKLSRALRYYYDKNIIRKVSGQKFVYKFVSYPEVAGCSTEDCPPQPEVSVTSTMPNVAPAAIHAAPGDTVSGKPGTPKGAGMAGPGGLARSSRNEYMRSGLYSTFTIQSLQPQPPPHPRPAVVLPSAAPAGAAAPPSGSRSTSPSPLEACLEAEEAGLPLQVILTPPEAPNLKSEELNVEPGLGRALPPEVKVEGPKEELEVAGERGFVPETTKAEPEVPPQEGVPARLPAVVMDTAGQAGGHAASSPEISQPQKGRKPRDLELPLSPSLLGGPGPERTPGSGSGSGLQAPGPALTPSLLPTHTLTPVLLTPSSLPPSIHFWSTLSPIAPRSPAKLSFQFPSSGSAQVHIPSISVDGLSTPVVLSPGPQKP
Summary of the method: as §1

[3] = biological target: T3, GABPA (Homo sapiens, UniProt Q06546 1-454); conditions: protein: recombinant; tags: N-terminal GST; dsDNA, one strand shown
T3 sequence: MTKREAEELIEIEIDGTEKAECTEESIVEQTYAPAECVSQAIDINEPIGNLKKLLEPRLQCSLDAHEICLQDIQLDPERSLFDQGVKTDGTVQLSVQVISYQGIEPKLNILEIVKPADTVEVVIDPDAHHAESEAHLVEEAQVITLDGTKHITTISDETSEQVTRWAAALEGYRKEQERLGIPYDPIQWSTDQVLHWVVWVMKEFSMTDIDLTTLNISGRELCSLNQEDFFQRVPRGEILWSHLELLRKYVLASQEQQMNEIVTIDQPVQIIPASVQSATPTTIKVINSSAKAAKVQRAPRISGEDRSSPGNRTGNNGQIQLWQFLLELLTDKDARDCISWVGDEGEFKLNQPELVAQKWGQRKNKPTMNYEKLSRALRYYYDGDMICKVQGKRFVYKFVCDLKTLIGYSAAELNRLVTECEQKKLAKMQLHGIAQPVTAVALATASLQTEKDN
Summary of the method: as §1

[4] = biological target: T4, ERG (Homo sapiens, UniProt P11308 1-479); conditions: protein: recombinant; tags: N-terminal GST; dsDNA, one strand shown
T4 sequence: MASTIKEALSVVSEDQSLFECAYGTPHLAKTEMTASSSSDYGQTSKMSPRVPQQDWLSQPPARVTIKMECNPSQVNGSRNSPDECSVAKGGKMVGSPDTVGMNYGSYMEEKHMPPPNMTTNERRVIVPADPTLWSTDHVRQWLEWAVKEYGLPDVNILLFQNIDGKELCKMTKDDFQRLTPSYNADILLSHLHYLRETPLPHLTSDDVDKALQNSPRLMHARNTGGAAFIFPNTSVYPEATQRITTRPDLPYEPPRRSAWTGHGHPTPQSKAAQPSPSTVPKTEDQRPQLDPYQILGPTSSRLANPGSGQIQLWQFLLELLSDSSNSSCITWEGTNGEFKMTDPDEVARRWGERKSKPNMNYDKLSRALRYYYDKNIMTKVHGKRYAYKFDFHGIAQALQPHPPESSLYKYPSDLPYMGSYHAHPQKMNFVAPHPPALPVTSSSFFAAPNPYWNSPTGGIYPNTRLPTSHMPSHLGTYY
Summary of the method: as §1

[5] = biological target: ELF1 (Homo sapiens, UniProt P32519 1-619); conditions: protein: recombinant; tags: N-terminal GST; dsDNA, one strand shown
Sequence of ELF1 (P32519 whole entry): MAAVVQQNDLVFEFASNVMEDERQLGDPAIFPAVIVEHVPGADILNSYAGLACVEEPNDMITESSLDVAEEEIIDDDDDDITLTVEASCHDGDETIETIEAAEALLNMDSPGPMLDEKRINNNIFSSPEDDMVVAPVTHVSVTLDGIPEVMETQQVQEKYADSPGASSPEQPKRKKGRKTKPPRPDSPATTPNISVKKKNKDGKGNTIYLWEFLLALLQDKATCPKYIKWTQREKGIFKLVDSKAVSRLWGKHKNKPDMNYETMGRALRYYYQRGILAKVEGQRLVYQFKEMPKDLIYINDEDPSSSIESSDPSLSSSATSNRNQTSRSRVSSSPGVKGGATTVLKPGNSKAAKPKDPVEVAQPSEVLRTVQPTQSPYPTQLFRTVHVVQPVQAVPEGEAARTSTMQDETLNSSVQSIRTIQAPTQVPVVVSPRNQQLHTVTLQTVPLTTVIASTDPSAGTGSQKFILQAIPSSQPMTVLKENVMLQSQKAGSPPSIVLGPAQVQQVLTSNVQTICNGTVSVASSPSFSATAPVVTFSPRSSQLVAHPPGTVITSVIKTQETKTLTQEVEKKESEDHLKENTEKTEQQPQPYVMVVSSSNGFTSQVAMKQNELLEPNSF
Summary of the method: as §1

[6] = biological target: T5, EHF (Homo sapiens, UniProt Q9NZC4 1-300); conditions: protein: recombinant; tags: N-terminal GST; dsDNA, one strand shown
T5 sequence: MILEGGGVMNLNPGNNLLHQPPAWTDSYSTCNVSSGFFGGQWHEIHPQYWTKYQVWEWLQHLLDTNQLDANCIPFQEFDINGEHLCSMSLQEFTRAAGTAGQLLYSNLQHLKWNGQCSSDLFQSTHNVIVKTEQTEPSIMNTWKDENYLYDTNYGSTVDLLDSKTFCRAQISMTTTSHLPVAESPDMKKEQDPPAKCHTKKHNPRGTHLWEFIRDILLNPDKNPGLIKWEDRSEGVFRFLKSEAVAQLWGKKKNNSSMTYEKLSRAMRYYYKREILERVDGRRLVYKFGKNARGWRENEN
Summary of the method: as §1

[7] = biological target: SPI1 (Homo sapiens, UniProt P17947 1-270); conditions: protein: recombinant; tags: N-terminal GST; dsDNA, one strand shown
Summary of the method: as §1

[8] = biological target: SPIB (Homo sapiens, UniProt Q01892 1-262); conditions: protein: recombinant; tags: N-terminal GST; dsDNA, one strand shown
Sequence of SPIB (Q01892 whole entry): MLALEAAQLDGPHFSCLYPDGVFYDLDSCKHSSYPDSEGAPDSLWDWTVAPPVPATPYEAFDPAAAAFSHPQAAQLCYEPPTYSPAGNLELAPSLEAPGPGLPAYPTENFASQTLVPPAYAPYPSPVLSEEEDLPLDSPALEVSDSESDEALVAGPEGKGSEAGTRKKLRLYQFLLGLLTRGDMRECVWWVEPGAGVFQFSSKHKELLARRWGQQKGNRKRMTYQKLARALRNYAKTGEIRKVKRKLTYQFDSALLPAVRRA
Summary of the method: as §1

[9] = biological target: T6, ELK3 (Homo sapiens, UniProt P41970 1-407); conditions: protein: recombinant; tags: N-terminal GST; dsDNA, one strand shown
T6 sequence: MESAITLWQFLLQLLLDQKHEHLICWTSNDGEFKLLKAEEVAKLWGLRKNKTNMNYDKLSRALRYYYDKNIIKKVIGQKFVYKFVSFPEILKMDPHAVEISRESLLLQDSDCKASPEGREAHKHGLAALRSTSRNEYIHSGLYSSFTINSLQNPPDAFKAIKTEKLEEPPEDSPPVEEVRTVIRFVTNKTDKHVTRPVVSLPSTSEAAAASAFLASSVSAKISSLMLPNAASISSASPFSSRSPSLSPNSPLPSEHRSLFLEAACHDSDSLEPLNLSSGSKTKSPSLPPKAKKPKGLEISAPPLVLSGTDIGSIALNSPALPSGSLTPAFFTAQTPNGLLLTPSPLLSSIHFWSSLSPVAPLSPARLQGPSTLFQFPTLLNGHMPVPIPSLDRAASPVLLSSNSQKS
Summary of the method: as §1

[10] = biological target: T7, FEV (Homo sapiens, UniProt Q99581 1-238); conditions: protein: recombinant; tags: N-terminal GST; dsDNA, one strand shown
T7 sequence: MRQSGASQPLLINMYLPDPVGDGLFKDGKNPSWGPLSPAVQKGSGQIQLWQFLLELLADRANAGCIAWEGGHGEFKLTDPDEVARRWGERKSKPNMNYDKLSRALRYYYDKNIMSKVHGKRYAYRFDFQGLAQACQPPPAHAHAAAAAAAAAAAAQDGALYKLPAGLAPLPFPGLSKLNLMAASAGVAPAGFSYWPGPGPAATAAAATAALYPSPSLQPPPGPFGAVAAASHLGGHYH
Summary of the method: as §1

[11] = biological target: ETV5 (Homo sapiens, UniProt P41161 1-510); conditions: protein: recombinant; tags: N-terminal GST; dsDNA, one strand shown
Sequence of ETV5 (P41161 whole entry): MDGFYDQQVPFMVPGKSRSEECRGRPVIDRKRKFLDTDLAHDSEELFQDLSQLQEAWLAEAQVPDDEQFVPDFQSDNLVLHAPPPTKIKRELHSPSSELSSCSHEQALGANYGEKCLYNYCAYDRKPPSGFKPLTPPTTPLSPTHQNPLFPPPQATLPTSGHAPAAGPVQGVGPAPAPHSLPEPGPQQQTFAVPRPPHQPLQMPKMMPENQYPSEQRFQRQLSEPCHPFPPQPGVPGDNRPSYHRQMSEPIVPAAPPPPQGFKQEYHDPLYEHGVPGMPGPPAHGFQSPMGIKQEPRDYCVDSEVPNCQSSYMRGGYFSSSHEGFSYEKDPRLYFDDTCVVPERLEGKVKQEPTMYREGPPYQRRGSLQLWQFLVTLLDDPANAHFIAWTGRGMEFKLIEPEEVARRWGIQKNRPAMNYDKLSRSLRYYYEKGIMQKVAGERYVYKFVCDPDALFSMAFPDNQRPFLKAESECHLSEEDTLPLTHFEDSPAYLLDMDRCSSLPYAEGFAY
Summary of the method: as §1

[12] = biological target: HSF1 (Homo sapiens, UniProt Q00613 1-529); conditions: protein: recombinant; tags: N-terminal GST; chain copies: 3; dsDNA, one strand shown
Sequence of HSF1 (Q00613 whole entry): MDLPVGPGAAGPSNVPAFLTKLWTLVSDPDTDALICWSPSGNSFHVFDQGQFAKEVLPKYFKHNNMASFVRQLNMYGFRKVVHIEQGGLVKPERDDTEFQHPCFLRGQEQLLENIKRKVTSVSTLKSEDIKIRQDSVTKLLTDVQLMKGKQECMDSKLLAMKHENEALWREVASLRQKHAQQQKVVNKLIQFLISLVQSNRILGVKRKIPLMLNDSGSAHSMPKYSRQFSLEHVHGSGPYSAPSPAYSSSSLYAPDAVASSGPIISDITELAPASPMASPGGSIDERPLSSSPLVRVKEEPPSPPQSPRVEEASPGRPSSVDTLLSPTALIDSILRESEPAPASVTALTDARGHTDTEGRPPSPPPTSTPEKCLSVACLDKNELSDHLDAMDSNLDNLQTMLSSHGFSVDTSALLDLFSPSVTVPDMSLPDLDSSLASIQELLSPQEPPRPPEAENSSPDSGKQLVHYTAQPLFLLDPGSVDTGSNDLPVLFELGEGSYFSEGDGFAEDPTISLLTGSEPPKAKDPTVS
Summary of the method: as §1

[13] = biological target: T8, SPIC (Homo sapiens, UniProt Q8N5J4 1-248); conditions: protein: recombinant; tags: N-terminal GST; dsDNA, one strand shown
T8 sequence: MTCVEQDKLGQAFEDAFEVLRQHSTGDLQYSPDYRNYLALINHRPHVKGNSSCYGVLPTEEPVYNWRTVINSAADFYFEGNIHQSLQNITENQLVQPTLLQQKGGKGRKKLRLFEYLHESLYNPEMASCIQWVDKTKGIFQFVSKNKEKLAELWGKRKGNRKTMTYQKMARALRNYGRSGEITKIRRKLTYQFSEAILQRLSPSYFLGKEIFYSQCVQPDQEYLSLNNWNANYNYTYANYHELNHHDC
Summary of the method: as §1

[14] = biological target: ELF4 (Homo sapiens, UniProt Q99607 1-663); conditions: protein: recombinant; tags: N-terminal GST; dsDNA, one strand shown
Sequence of ELF4 (Q99607 whole entry): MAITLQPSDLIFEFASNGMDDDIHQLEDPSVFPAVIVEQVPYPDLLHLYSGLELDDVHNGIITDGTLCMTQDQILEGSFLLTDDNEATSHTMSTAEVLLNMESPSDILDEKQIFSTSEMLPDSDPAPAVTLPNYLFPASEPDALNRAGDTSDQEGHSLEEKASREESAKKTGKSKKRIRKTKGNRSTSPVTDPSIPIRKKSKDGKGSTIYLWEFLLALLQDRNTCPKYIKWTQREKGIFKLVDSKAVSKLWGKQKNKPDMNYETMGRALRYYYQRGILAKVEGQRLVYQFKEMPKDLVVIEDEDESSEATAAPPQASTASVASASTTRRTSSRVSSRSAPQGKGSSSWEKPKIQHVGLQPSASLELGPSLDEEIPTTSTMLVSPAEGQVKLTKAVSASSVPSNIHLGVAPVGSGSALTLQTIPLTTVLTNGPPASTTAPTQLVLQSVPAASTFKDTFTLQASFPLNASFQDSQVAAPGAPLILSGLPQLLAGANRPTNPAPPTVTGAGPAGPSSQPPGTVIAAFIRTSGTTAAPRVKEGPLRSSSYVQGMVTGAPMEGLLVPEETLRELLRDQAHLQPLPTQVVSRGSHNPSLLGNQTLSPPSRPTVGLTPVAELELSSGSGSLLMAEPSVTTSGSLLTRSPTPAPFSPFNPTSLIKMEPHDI
Summary of the method: as §1

[15] = biological target: T9, ELK4 (Homo sapiens, UniProt P28324-2 1-405); conditions: protein: recombinant; tags: N-terminal GST; dsDNA, one strand shown
T9 sequence: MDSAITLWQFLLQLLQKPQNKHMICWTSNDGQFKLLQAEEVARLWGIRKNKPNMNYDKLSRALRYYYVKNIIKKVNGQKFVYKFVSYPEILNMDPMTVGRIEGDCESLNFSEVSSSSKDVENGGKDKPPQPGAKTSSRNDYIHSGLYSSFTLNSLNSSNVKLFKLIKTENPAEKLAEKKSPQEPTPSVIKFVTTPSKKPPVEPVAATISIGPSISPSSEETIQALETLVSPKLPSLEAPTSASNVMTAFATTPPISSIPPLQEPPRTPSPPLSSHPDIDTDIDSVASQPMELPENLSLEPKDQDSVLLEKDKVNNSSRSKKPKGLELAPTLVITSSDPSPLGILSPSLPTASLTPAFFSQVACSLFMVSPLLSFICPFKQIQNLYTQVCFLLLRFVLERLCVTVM
Summary of the method: as §1

[16] = biological target: T10, ETV2 (Homo sapiens, UniProt O00321 1-342); conditions: protein: recombinant; tags: N-terminal GST; dsDNA, one strand shown
T10 sequence: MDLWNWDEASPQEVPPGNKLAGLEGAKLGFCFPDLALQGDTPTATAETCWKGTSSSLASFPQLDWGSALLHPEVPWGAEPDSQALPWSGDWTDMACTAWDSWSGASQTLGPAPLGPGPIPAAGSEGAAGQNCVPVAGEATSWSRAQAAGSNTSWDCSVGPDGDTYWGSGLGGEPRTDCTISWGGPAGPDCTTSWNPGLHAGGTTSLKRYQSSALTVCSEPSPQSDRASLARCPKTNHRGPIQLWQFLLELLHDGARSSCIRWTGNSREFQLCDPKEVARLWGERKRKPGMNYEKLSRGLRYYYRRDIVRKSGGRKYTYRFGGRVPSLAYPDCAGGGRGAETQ
Summary of the method: as §1

[17] = biological target: T11, ELF3 (Homo sapiens, UniProt P78545 1-371); conditions: protein: recombinant; tags: N-terminal GST; dsDNA, one strand shown
T11 sequence: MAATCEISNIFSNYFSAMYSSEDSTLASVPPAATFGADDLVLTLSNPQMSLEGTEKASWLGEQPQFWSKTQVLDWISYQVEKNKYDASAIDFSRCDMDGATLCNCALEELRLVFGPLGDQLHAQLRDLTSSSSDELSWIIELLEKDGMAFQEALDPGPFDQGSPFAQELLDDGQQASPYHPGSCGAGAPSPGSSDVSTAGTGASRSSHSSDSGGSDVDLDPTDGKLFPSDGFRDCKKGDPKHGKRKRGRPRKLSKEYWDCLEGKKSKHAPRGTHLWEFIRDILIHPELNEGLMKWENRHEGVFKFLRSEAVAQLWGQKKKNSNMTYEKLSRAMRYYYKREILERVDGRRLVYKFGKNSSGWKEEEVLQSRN
Summary of the method: as §1

[18] = biological target: CRX (Homo sapiens, UniProt O43186 1-299); conditions: protein: recombinant; tags: N-terminal GST; dsDNA, one strand shown
Sequence of CRX (O43186 whole entry): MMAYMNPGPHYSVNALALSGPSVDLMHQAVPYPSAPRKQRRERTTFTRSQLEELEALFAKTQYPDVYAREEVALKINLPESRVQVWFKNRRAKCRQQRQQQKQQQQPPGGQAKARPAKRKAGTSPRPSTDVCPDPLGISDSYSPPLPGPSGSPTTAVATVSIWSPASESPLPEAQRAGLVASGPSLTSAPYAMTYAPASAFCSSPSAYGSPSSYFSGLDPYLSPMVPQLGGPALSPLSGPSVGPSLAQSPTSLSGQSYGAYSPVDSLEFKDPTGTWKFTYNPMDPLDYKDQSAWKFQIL
Summary of the method: as §1

[19] = biological target: ETV1 (Homo sapiens, UniProt P50549 1-477); conditions: protein: recombinant; tags: N-terminal GST; dsDNA, one strand shown
Sequence of ETV1 (P50549 whole entry): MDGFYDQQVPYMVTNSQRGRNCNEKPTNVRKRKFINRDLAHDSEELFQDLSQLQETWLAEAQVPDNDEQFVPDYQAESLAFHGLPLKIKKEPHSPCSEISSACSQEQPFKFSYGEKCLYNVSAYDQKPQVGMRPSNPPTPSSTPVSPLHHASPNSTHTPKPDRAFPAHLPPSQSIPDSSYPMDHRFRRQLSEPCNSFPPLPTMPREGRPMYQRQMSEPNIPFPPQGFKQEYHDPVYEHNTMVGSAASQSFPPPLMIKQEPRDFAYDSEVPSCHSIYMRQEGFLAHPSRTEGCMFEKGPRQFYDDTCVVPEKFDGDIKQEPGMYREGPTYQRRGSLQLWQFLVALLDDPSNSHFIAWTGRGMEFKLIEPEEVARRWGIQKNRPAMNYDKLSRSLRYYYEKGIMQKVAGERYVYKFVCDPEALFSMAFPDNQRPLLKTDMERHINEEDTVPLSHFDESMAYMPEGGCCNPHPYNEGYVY
Summary of the method: as §1

TTCCCT
binding signal [1]: 1.81 fold enrichment (6-mer frequency, TF over GST control) | binding signal [2]: 1.67 fold enrichment (6-mer frequency, TF over GST control) | binding signal [3]: 1.72 fold enrichment (6-mer frequency, TF over GST control) | binding signal [4]: 1.72 fold enrichment (6-mer frequency, TF over GST control) | binding signal [5]: 1.68 fold enrichment (6-mer frequency, TF over GST control) | binding signal [6]: 1.68 fold enrichment (6-mer frequency, TF over GST control) | binding signal [7]: 2.23 fold enrichment (6-mer frequency, TF over GST control) | binding signal [8]: 1.9 fold enrichment (6-mer frequency, TF over GST control) | binding signal [9]: 1.8 fold enrichment (6-mer frequency, TF over GST control) | binding signal [10]: 1.64 fold enrichment (6-mer frequency, TF over GST control) | binding signal [11]: 1.69 fold enrichment (6-mer frequency, TF over GST control) | binding signal [12]: 1.52 fold enrichment (6-mer frequency, TF over GST control) | binding signal [13]: 1.84 fold enrichment (6-mer frequency, TF over GST control) | binding signal [14]: 1.79 fold enrichment (6-mer frequency, TF over GST control) | binding signal [15]: 1.65 fold enrichment (6-mer frequency, TF over GST control) | binding signal [16]: 1.62 fold enrichment (6-mer frequency, TF over GST control) | binding signal [17]: 1.57 fold enrichment (6-mer frequency, TF over GST control) | binding signal [18]: 1.31 fold enrichment (6-mer frequency, TF over GST control) | binding signal [19]: 1.68 fold enrichment (6-mer frequency, TF over GST control)
